From ChEMBL document CHEMBL5606460, “ASAP - DENV-2 NS2B-NS3 protease fluorescence single point” (2024)
Hit rate of the full screen: of about 2,000 compounds, about 110 (5.5%) showed an effect of 50% or more. This is one part of a sample in which strong results are shown more often than they occur.

Target: Genome polyprotein (dengue virus type 2) (UniProt P29990)
[1] = Thailand/16681/1984, Concentration 25.0 uM, Number of replicates 1.0

Compound COc1cccc(Cn2ncc(C3CCNCC3)c2C)n1 has an inhibition (Thailand/16681/1984, Concentration 49.5 uM, Number of replicates 2.0, Standard deviation 0.6865140838852157 %) of -2.28%, an inhibition (Thailand/16681/1984, Concentration 99.01 uM, Number of replicates 2.0, Standard deviation 1.8857815426916016 %) of -0.708% and an inhibition (Thailand/16681/1984, Concentration 198.0 uM, Number of replicates 2.0, Standard deviation 1.685903611817113 %) of -0.083%.

O=Cc1ccc(N2CCC(C(=O)NCCCn3nccc3C3CC3)CC2)cc1 gave an inhibition [1] of 15.6%.

O=Cc1ccc(N2CCC(C(=O)Nc3cc(C(F)(F)F)ccn3)CC2)cc1 was tested, and the inhibition [1] was 10.8%.

In the case of Cc1cc(CO)c2cccc(NC(=O)c3nc(-c4ccccc4)oc3C(F)(F)F)c2n1, the inhibition (Thailand/16681/1984, Concentration 49.95 uM, Number of replicates 2.0, Standard deviation 3.021297847027803 %) is reported as 28.1% and the inhibition (Thailand/16681/1984, Concentration 99.9 uM, Number of replicates 2.0, Standard deviation 2.6625533133971393 %) is reported as 43.6%.

Work on Cc1cc(CO)c2cccc(C[C@H](NC(=O)c3nc(C4CCNCC4)oc3C)C(=O)O)c2n1 yielded an inhibition (Thailand/16681/1984, Concentration 49.95 uM, Number of replicates 2.0, Standard deviation 0.8080216779744858 %) of 2.79% and an inhibition (Thailand/16681/1984, Concentration 99.9 uM, Number of replicates 2.0, Standard deviation 0.4573836691864076 %) of 10%.

Cc1cc(CO)c2cccc(Cc3ccccc3NC(=O)c3nc(C4CCNCC4)oc3C)c2n1 showed an inhibition (Thailand/16681/1984, Concentration 49.95 uM, Number of replicates 2.0, Standard deviation 1.1742415452444355 %) of 3.36% and an inhibition (Thailand/16681/1984, Concentration 99.9 uM, Number of replicates 2.0, Standard deviation 2.967451033370285 %) of 69.9%.

CNc1ccccc1C(=O)Nc1ccccc1Cc1cccc2c(CO)cc(C)nc12 showed an inhibition (Thailand/16681/1984, Concentration 49.95 uM, Number of replicates 2.0, Standard deviation 0.9187611737377075 %) of -6.32% and an inhibition (Thailand/16681/1984, Concentration 99.9 uM, Number of replicates 2.0, Standard deviation 0.9402243720481833 %) of -7.75%.

Cc1cc(CO)c2cccc(Cc3cccc(NC(=O)c4nc(C5CCNCC5)oc4C)c3)c2n1 showed an inhibition (Thailand/16681/1984, Concentration 49.95 uM, Number of replicates 2.0, Standard deviation 2.427412589513284 %) of -2.68% and an inhibition (Thailand/16681/1984, Concentration 99.9 uM, Number of replicates 2.0, Standard deviation 2.040383474434353 %) of -3.1%.

Cc1cc(CO)c2cccc(NC(=O)c3nc(C4CCNCC4)oc3C)c2n1 gave an inhibition (Thailand/16681/1984, Concentration 49.95 uM, Number of replicates 2.0, Standard deviation 36.17788639576005 %) of 67.7% and an inhibition (Thailand/16681/1984, Concentration 99.9 uM, Number of replicates 2.0, Standard deviation 0.36888000776056334 %) of 98.7%.

For Cc1nccc(Cn2cc(C3CCNCC3)c(C)n2)n1, the inhibition (Thailand/16681/1984, Concentration 49.5 uM, Number of replicates 2.0, Standard deviation 0.12424043789356491 %) was -1.07%, the inhibition (Thailand/16681/1984, Concentration 99.01 uM, Number of replicates 2.0, Standard deviation 0.32682664095966646 %) was -0.665% and the inhibition (Thailand/16681/1984, Concentration 198.0 uM, Number of replicates 2.0, Standard deviation 1.945197851645592 %) was 1.76%.

Compound CN(Cc1nc2ccccc2n1C)C(=O)C1CCN(c2ccc(C=O)cc2)CC1 has an inhibition [1] of 14.9%.

In the case of CNC(=O)c1cc(Cl)c(F)cc1NS(=O)(=O)c1ccc(Oc2ccccc2Cl)cc1, the inhibition (Thailand/16681/1984, Concentration 49.5 uM, Number of replicates 2.0, Standard deviation 0.030615470758313425 %) is reported as 98.6%, the inhibition (Thailand/16681/1984, Concentration 99.01 uM, Number of replicates 2.0, Standard deviation 0.03013533386007732 %) is reported as 99.7% and the inhibition (Thailand/16681/1984, Concentration 198.0 uM, Number of replicates 2.0, Standard deviation 0.00477978979592347 %) is reported as 98.7%.

CNC(=O)c1cc(Cl)cc(OC)c1NS(=O)(=O)c1ccc(Oc2ccccc2Cl)cc1 was tested, and the inhibition (Thailand/16681/1984, Concentration 49.5 uM, Number of replicates 2.0, Standard deviation 0.8103097460864452 %) was 1.45%, the inhibition (Thailand/16681/1984, Concentration 99.01 uM, Number of replicates 2.0, Standard deviation 1.6946405270728757 %) was 1.53% and the inhibition (Thailand/16681/1984, Concentration 198.0 uM, Number of replicates 2.0, Standard deviation 1.1024722794831296 %) was -0.559%.

For CNC(=O)c1ccncc1NS(=O)(=O)c1ccc(Oc2ccccc2Cl)cc1, the inhibition (Thailand/16681/1984, Concentration 49.5 uM, Number of replicates 2.0, Standard deviation 3.023334340601001 %) was -2.48%, the inhibition (Thailand/16681/1984, Concentration 99.01 uM, Number of replicates 2.0, Standard deviation 3.20078374174672 %) was -0.672% and the inhibition (Thailand/16681/1984, Concentration 198.0 uM, Number of replicates 2.0, Standard deviation 2.339843576600017 %) was 2.95%.

Work on CNC(=O)c1cc(Cl)c(OC)cc1NS(=O)(=O)c1ccc(Oc2ccccc2Cl)cc1 yielded an inhibition (Thailand/16681/1984, Concentration 49.5 uM, Number of replicates 2.0, Standard deviation 1.7443589304782063 %) of 79.2%, an inhibition (Thailand/16681/1984, Concentration 99.01 uM, Number of replicates 2.0, Standard deviation 0.14348540542006383 %) of 98.5% and an inhibition (Thailand/16681/1984, Concentration 198.0 uM, Number of replicates 2.0, Standard deviation 0.05118043543332502 %) of 99.3%.

With CNC(=O)c1nccnc1NS(=O)(=O)c1ccc(Oc2ccccc2Cl)cc1 the inhibition (Thailand/16681/1984, Concentration 49.5 uM, Number of replicates 2.0, Standard deviation 1.5095148361141704 %) was 0.146%, the inhibition (Thailand/16681/1984, Concentration 99.01 uM, Number of replicates 2.0, Standard deviation 1.499470483470751 %) was 2.7% and the inhibition (Thailand/16681/1984, Concentration 198.0 uM, Number of replicates 2.0, Standard deviation 0.45486328764545614 %) was 7.74%.

In the case of Cc1cc(NS(=O)(=O)c2ccc(Oc3ccccc3Cl)cc2)c(C(=O)NCC(F)(F)F)cc1F, the inhibition (Thailand/16681/1984, Concentration 49.5 uM, Number of replicates 2.0, Standard deviation 0.004288863304468577 %) is reported as 80.7%, the inhibition (Thailand/16681/1984, Concentration 99.01 uM, Number of replicates 2.0, Standard deviation 0.05387243894141284 %) is reported as 85% and the inhibition (Thailand/16681/1984, Concentration 198.0 uM, Number of replicates 2.0, Standard deviation 0.06674981844803736 %) is reported as 82.2%.

CNC(=O)c1cn(S(=O)(=O)c2ccc(Oc3ccccc3Cl)cc2)c2ccc(Cl)cc12 gave an inhibition (Thailand/16681/1984, Concentration 49.5 uM, Number of replicates 2.0, Standard deviation 1.1380993582408887 %) of 0.625%, an inhibition (Thailand/16681/1984, Concentration 99.01 uM, Number of replicates 2.0, Standard deviation 1.0406365412270837 %) of 4.48% and an inhibition (Thailand/16681/1984, Concentration 198.0 uM, Number of replicates 2.0, Standard deviation 0.5161930213749926 %) of 12.8%.

CN1CCN(c2ccc(CCNc3ccccc3F)cc2)CC1 gave an inhibition (Thailand/16681/1984, Concentration 49.5 uM, Number of replicates 2.0, Standard deviation 1.1725472419342977 %) of -4.52%, an inhibition (Thailand/16681/1984, Concentration 99.01 uM, Number of replicates 2.0, Standard deviation 1.0151129155310683 %) of -3.89% and an inhibition (Thailand/16681/1984, Concentration 198.0 uM, Number of replicates 2.0, Standard deviation 0.9851713728804441 %) of -1.99%.

Compound CNS(=O)(=O)c1ccc(CNCc2ccc(N3CCN(C)CC3)cc2)cc1 has an inhibition (Thailand/16681/1984, Concentration 49.5 uM, Number of replicates 2.0, Standard deviation 0.2679515396874046 %) of -1.41%, an inhibition (Thailand/16681/1984, Concentration 99.01 uM, Number of replicates 2.0, Standard deviation 0.0046358372348345115 %) of -0.423% and an inhibition (Thailand/16681/1984, Concentration 198.0 uM, Number of replicates 2.0, Standard deviation 1.744466130987394 %) of 0.949%.

For CC(C)(C)OC(=O)N1CCOC[C@H]1CNCc1nnc2ccccn12, the inhibition (Thailand/16681/1984, Concentration 49.5 uM, Number of replicates 2.0, Standard deviation 3.6636813935617547 %) was -2.66%, the inhibition (Thailand/16681/1984, Concentration 99.01 uM, Number of replicates 2.0, Standard deviation 2.060655687099608 %) was -2.48% and the inhibition (Thailand/16681/1984, Concentration 198.0 uM, Number of replicates 2.0, Standard deviation 3.020799081222525 %) was -1.72%.

CC(C)Cn1cccc(C(=O)Nc2ccncc2)c1=O showed an inhibition (Thailand/16681/1984, Concentration 49.5 uM, Number of replicates 2.0, Standard deviation 1.6949837288603 %) of 4.6%, an inhibition (Thailand/16681/1984, Concentration 99.01 uM, Number of replicates 2.0, Standard deviation 0.80587134576346 %) of 8.75% and an inhibition (Thailand/16681/1984, Concentration 198.0 uM, Number of replicates 2.0, Standard deviation 0.4281674737986559 %) of 16%.

For Cc1cc(CO)c2cccc(Cc3ccccc3NC(=O)Cc3csc(Cc4ccccc4)n3)c2n1, the inhibition (Thailand/16681/1984, Concentration 49.95 uM, Number of replicates 2.0, Standard deviation 1.2441700790071646 %) was -0.54% and the inhibition (Thailand/16681/1984, Concentration 99.9 uM, Number of replicates 2.0, Standard deviation 1.3300226430755788 %) was 0.901%.
